Screening results from PubChem.
IMPase inh = cell-permeable inhibitors of inositol monophosphatase (IMPase) | P97697 | CHO-M1 cells, IP1 accumulation, HTRF TR-FRET ratio | inhibition (IP1 accumulation), % at 46.1 µM | 120,000 tested, under 10 active | AID 901; active means well fitted curve in the direction sought with a large enough effect in the signal ratio, not every such curve was filed as active; inconclusive means small, poorly fitted or top-dose-only effect, or a change in a side signal; inactive means no such curve, though single readings can be large or run the other way; the % refers to the signal ratio;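 further: cells stimulated with carbachol in lithium chloride buffer; higher means more IMPase inhibition seen as more IP1 and lower FRET ratio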
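The IP-One HTRF competitive assay in carbachol-stimulated CHO-M1 cells quantifies cellular IP1. Compounds spanned up to 46 uM final, and activity is expressed as AC50 from concentration-response fits of the ratio and donor data.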
HPGD inh = blocks human HPGD enzyme activity; purified HPGD, NADH fluorescence kinetic, PGE2 substrate; Potency, µM, hits mostly inhibitors; 150,000 tested, 4.3% active; active means well fitted inhibition curve with a large enough effect, not every such curve was filed as active; inconclusive means small, poorly fitted or top-dose-only effect, or another doubt; inactive means no such curve, though single readings can be large or run the other way
Target sequence (P15428 whole entry, looked up): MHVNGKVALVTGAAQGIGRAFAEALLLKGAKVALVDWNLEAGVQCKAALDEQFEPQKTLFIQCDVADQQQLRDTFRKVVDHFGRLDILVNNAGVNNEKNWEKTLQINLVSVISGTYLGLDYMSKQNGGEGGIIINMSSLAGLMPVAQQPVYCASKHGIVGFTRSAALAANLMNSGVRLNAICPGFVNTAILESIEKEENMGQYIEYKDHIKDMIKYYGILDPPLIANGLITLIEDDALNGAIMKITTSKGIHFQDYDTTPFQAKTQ
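20 nM HPGD preincubated 15 min at room temperature with compound in 50 mM Tris-HCl pH 8, 0.01% Tween 20. Started with 1 mM NAD+ and 30 uM prostaglandin E2; NADH fluorescence (360/450 nm) read 5 times over 30-s intervals, last minus first.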
ALDH1A1 inh = inhibitors of human aldehyde dehydrogenase 1A1; Potency, µM (doses to about 75.3 µM), usual class: inhibitors; 220,000 tested, 7.3% active; AID 1030; P00352; Purified ALDH1A1, NADH fluorescence, propionaldehyde substrate; active means well fitted inhibition curve with a large enough effect, not every such curve was filed as active; inconclusive means small, poorly fitted or top-dose-only effect, or another doubt; inactive means no such curve, though single readings can be large or run the other way
Target sequence (P00352 whole entry, looked up): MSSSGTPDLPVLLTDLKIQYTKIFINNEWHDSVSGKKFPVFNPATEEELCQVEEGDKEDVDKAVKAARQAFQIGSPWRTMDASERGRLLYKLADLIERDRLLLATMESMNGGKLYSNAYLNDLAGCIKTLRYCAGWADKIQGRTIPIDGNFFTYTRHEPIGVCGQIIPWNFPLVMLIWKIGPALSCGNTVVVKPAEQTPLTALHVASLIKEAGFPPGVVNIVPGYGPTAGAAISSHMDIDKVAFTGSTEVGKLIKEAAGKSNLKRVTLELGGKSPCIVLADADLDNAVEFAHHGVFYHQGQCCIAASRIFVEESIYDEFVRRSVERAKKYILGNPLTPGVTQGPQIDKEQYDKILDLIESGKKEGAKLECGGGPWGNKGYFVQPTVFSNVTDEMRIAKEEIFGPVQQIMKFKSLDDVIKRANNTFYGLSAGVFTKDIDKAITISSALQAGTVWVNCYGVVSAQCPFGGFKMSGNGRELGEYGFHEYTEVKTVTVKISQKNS
IMPase Li cell = cell-permeable IMPase inhibitors with lithium potentiation; CHO-M1 cells, IP1 TR-FRET (IP-One), carbachol + lithium; Potency, µM (top dose mostly 59.4 µM), actives largely listed as inhibitors; 210,000 tested, 0.35% active;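 further: IP1 builds up when IMPase is blocked and the TR-FRET signal falls; nearly all actives have a fitted effect of over 50% in size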
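Concentration–response in CHO-M1 cells, lithium-potentiated; 30 min at 37C. IP1 detected by competitive TR-FRET after 10 min lysis at RT. Hill-fitted AC50.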
ALOX12 inhib = 12-hLO (ALOX12) enzyme inhibition; P18054; purified 12-hLO, xylenol orange hydroperoxide absorbance; Potency, µM (series often up to 57.1 µM), actives largely listed as inhibitors; 150,000 tested, 0.12% active; AID 1452; further: nearly all actives have a fitted effect of over 55% in size
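Hydroperoxide output read as Fe(III)-xylenol orange absorbance, 573-to-405 nm ratio, after 30 min reaction with 40 uM arachidonic acid. Enzyme: 150 nM purified human 12hLO, 15 min compound preincubation; 25 mM Hepes pH 7.0, room temperature.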
NPSR antag = neuropeptide S receptor (human) antagonism, cAMP. CHO-NPSR cells, cAMP TR-FRET, antagonist mode. Potency, µM (titrated, usually from 38.3 µM), hits mostly inhibitors. 220,000 tested, 1% active. AID 1461; further: nearly all actives have a fitted effect of over 50% in size
Numbers stand for hits; . = inactive; ? = inconclusive; / = no result shown; [ ] = dose if it differs, or a comment. Only some compounds are listed: those with a hit (about 8.9% of all), similar ones and a draw of the others. Unless noted, the call rests on the fitted dose curve; in most records, active means well fitted curve in the direction sought with a large enough effect; inconclusive means small, poorly fitted or top-dose-only effect, or another doubt; inactive means no such curve, though single readings can be large; an effect the other way counts as inactive or inconclusive.

SMILES | IMPase inh | HPGD inh | ALDH1A1 inh | IMPase Li cell | ALOX12 inhib | NPSR antag
Nc1ccc(N(c2ccccc2)c2ccc(N)cc2)cc1 | . | . | 8.9µM | . | . | .
Cc1ccc(N2CC(=O)N(CC(=O)O)C2=O)cc1 | / | / | . | . | / | .
COc1ccccc1OCC(=O)NC1CCCCCC1 | ? | 10µM | ? | . | . | .
Cn1nc(C(F)(F)F)c(-c2ccc(F)cc2)c1NC(=O)c1cccnc1 | / | / | / | / | / | .
CCOC(=O)CN(C(=O)COc1nc(-c2ccccc2)cc(C)c1C#N)c1ccccc1C | / | / | / | / | / | .
Clc1cc(Sc2ccc(Br)cc2)nnc1-c1ccccc1 | . | . | 1µM | . | . | ?
COc1ccc(CNC(=O)COc2ccc(C)nc2[N+](=O)[O-])cc1 | / | / | ? | . | / | .
O=C(CC(Nc1ccc(Cl)cc1Cl)C(=O)O)c1ccccc1 (stereo unspecified) | / | / | / | / | / | .
COc1ccc(S(=O)(=O)NN=C2CCCC2)cc1 | . | . | ? | . | . | .
CC1(C)CC(=O)C=C(NNC(=O)C2CCCCC2)C1 | . | . | 13µM | . | . | .
Cc1n[nH]c(=S)c2nn(-c3cccc(Cl)c3)c(C)c12 | . | . | . | ? | . | .
COc1ccc(C)cc1-n1nnnc1SCC(=O)NNC(=O)c1ccc([N+](=O)[O-])cc1 | . | . | 3.2µM | . | . | .
O=C(O)Cc1sc(-c2ccccc2)nc1-c1ccccc1 | ? | . | . | ? | . | .
O=C(c1ccccc1)N1CCN(C2c3cccc4cccc(c34)C2NS(=O)(=O)c2ccccc2)CC1 (stereo unspecified) | . | . | 11.2µM | . | . | ?
Cc1cc(C)c(S(=O)(=O)Nc2ccc(O)cc2)cc1C | . | . | 14µM | . | . | .
O=C(COC(=O)c1cc(-c2cccs2)nc2ccccc12)NCc1ccco1 | . | ? | ? | 7.94µM | ? | .
O=C(CCN1C(=O)c2ccccc2C1=O)N1CCCCCC1 | . | 15.8µM | 20µM | . | . | .
COCCOC(=O)C1=C(C)NC(=S)NC1/C=C/c1ccccc1 (stereo unspecified) | / | . | 0.794µM | . | . | .
C=COCCNC(=O)Nc1ccc(Cl)c(Cl)c1 | . | 20µM | . | . | . | .
Cc1ccc(-c2nc(SCC(=O)NCC3CCCO3)c(-c3ccc(C)cc3)[nH]2)cc1 (stereo unspecified) | . | . | ? | . | . | .
Cc1ccccc1C(=O)OCc1nnc(-c2ccc(Cl)cc2)o1 | / | / | . | . | / | .
O=C(CSc1ncnc2[nH]ncc12)Nc1cccc(Oc2ccccc2)c1 | / | / | 20µM | . | / | .
COc1ccc(/C=C/C(=O)c2ccc(Cl)s2)cc1O | . | ? | ? | . | ? | ?
COC(=O)c1ccc(-n2c(C)cc(C(=O)COC(=O)CNS(=O)(=O)c3ccc(C)cc3)c2C)cc1 | / | . | ? | . | . | .
O=C(Cc1c(Cl)cccc1Cl)OCC(=O)N1CCN(C(=O)c2ccco2)CC1 | / | / | 32µM | . | / | .
SMILES | IMPase inh | HPGD inh | ALDH1A1 inh | IMPase Li cell | ALOX12 inhib | NPSR antag
COc1ccc(N=C(C)C2=C(O)CSC2=O)cc1 | . | . | ? | . | . | .
Cc1nc(NC(=O)c2ccccc2)sc1-c1csc(Nc2cccc(Cl)c2)n1 | ? | ? | ? | . | . | .
COC(=O)CSc1ncnc2c1sc1nc3c(cc12)COC(C)(C)C3 | / | / | 1.4µM | . | / | .
O=C(CNC1CCCCCC1)c1cccs1 | / | ? | 5.97µM | . | . | .
OCC(O)CN1CCN(c2ccccc2)CC1 (stereo unspecified) | / | . | . | . | . | .
CCOC(=O)N1CCN(S(=O)(=O)c2cc(C)c(C)cc2C)CC1 | . | . | . | . | . | .
CC(=O)c1ccc(N/N=C2/CCCNC2=O)cc1 | / | / | ? | / | / | .
COc1ccc(OCC(O)Cn2c(Br)nc3c2c(=O)[nH]c(=O)n3C)cc1 (stereo unspecified) | . | ? | . | . | . | .
CN(C)c1ccnc(Oc2ccc(Cl)cc2)c1C#N | . | 32µM | 25µM | . | . | .
CC[n+]1c(C)n(C)c2cc(S(=O)(=O)N(C)C)ccc21 | / | / | . | . | / | .
COC(=O)c1cc(C(=O)c2ccccc2)n2c(=O)/c(=C\N(C)C)sc12 | / | / | 3.2µM | / | / | .
CCN(CC)C(=O)CCCOc1ccc(Cl)cc1Cl | . | 25.1µM | . | . | . | .
C/C(=C(\C#N)C(=O)NC1CCCCC1)N(C)C | . | 16µM | . | . | . | .
CCCn1nnc(NC(=O)/C=C/c2ccc(C(C)C)cc2)n1 | / | / | 14µM | / | / | .
COc1ccc(C2CC(=O)C(C=NCCN3CCNCC3)=C(O)C2)cc1OC (stereo unspecified) | . | . | ? | . | . | .
O=C(NCc1ccco1)c1ccc2c(c1)C(=O)N(C1CCCCC1)C2=O | . | . | ? | . | . | .
COc1ccc(C2c3[nH]c4ccccc4c3CCN2CCCn2cccn2)c(C)c1C (stereo unspecified) | / | / | . | . | / | ?
Brc1ccc(-c2nnc3n2CCCCC3)cc1 | . | 7.08µM | 12.6µM | . | . | .
Cc1c(Cl)cccc1NC(=S)N(Cc1cccs1)C1CCCC1 | / | / | ? | . | / | .
O=C(CCSc1nc(-c2ccco2)cc(C(F)(F)F)n1)Nc1cccc(O)c1 | . | / | / | / | / | /
Cn1c(=O)[nH]c(=O)c2c1nc(N1CCCCC1)n2CCCSc1nc2ccccc2s1 | . | 16µM | ? | . | . | .
COc1ccc(-n2c(C)nnc2SCC(=O)N2C(C)CCCC2C)cc1 (stereo unspecified) | . | . | ? | . | . | .
O=C(O)c1ccccc1C(=O)Nc1nccs1 | . | . | . | . | . | .
C=CCn1c(NC(=O)c2ccc(Br)o2)c(C(=O)OCC)sc1=S | . | 16µM | 3.5µM | . | . | .
CN1CCN(c2nc(-c3ccccc3)ncc2S(=O)(=O)c2ccccc2)CC1 | / | / | 14µM | . | / | .
SMILES | IMPase inh | HPGD inh | ALDH1A1 inh | IMPase Li cell | ALOX12 inhib | NPSR antag
Cc1cccc(Cn2c(SCCN3CCCCC3)nc3c2c(=O)[nH]c(=O)n3C)c1 | / | / | / | / | / | .
COc1ccc(-c2nc3cnc(Oc4ccccc4)nc3n(CCC#N)c2=O)cc1 | / | / | . | 10µM | / | /
CC(/C=C/c1ccccc1)=N/NC(=O)CNC(=O)c1ccc2c(c1)OCO2 | . | . | . | . | . | .
CCOC(=O)c1c(NC(=O)CSc2nc3ccccc3o2)sc(C)c1C | . | . | . | . | . | .
Cc1cc(NC(=O)CSc2nc3c(cc2C#N)CCCC3)no1 | / | ? | ? | ? | . | ?
Cc1ccccc1C(=O)N1CCC(C(=O)Nc2ccc3c(c2)OCCO3)CC1 | . | . | 28.2µM | . | . | .
